Changes are numbered by the printed parent chain.

Holding throughout (test): PBM; 200 nM protein, PBS
What all share (settings): dsDNA, one strand shown

Assay [1] concerns the target T1, PAX4 (Homo sapiens, UniProt O43316 9-242, R200K).
T1 sequence: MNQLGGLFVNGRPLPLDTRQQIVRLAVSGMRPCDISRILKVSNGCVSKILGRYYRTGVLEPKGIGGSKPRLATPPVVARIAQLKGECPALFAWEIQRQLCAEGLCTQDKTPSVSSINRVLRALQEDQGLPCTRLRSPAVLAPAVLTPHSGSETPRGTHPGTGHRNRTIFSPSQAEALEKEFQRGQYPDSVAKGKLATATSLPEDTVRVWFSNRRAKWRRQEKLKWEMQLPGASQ

For assay [2], the target named is T2, PAX4 (Homo sapiens, UniProt O43316 9-242).
T2 sequence: T1 sequence with K192R

Assay [3] has as its target HOXA2 (Homo sapiens, UniProt O43364 129-215, R185T).
Assay [4] deals with ALX3 (Homo sapiens, UniProt O95076 139-225, N203Q).
ALX3 (Homo sapiens, UniProt O95076 139-225, N203Q), sequence (O95076 139-225 N203Q): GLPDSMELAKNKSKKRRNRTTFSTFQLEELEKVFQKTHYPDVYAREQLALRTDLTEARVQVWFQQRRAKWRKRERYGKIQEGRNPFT
In assay [5] the target is T3, NKX2-6 (Homo sapiens, UniProt A6NCS4 118-204).
T3 sequence: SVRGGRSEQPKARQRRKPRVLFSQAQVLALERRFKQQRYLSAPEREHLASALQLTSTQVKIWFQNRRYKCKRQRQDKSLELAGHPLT

Assay [6] concerns the target T4, PAX4 (Homo sapiens, UniProt O43316 9-242, R200Q).
T4 sequence: T1 sequence with K192Q

In assay [7] the target is HOXA2 (Homo sapiens, UniProt O43364 129-215, R185K).
HOXA2 (Homo sapiens, UniProt O43364 129-215, R185K), sequence (O43364 129-215 R185K): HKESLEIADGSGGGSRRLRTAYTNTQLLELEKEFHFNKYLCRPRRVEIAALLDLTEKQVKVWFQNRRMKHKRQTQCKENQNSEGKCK
The target of assay [8] is T5, PAX4 (Homo sapiens, UniProt O43316 9-242, F177V).
T5 sequence: T1 sequence with F169V, K192R

In assay [9] the target is ALX3 (Homo sapiens, UniProt O95076 139-225).
ALX3 (Homo sapiens, UniProt O95076 139-225), sequence (O95076 139-225): as the sequence (O95076 139-225 N203Q) above, with Q65N counted along it
Assay [10] concerns the target T6, PAX4 (Homo sapiens, UniProt O43316 9-242, F177Y).
T6 sequence: T1 sequence with F169Y, K192R

For assay [11], the target named is ALX3 (Homo sapiens, UniProt O95076 139-225, L168Q).
ALX3 (Homo sapiens, UniProt O95076 139-225, L168Q), sequence (O95076 139-225 L168Q): as the sequence (O95076 139-225 N203Q) above, with L30Q, Q65N counted along it
For assay [12], the target named is T7, NKX2-6 (Homo sapiens, UniProt A6NCS4 118-204, F151L).
T7 sequence: T3 sequence with F34L

Assay [13] concerns the target ALX3 (Homo sapiens, UniProt O95076 139-225, L168V).
For assay [14], the target named is T8, PAX4 (Homo sapiens, UniProt O43316 9-242, R227W).
T8 sequence: T1 sequence with K192R, R219W

Assay [15] concerns the target HOXA2 (Homo sapiens, UniProt O43364 129-215, Y150S).
Assay [16] concerns the target ALX3 (Homo sapiens, UniProt O95076 139-225, N203S).
Assay [17] deals with HOXA2 (Homo sapiens, UniProt O43364 129-215).
HOXA2 (Homo sapiens, UniProt O43364 129-215), sequence (O43364 129-215): as the sequence (O43364 129-215 R185K) above, with K57R counted along it
The target of assay [18] is HOXD13 (Homo sapiens, UniProt P35453 263-343, T313R).
HOXD13 (Homo sapiens, UniProt P35453 263-343, T313R), sequence (P35453 263-343 T313R): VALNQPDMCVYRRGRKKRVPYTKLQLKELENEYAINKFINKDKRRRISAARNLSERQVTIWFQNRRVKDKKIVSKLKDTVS
The target of assay [19] is HOXD13 (Homo sapiens, UniProt P35453 263-343).
HOXD13 (Homo sapiens, UniProt P35453 263-343), sequence (P35453 263-343): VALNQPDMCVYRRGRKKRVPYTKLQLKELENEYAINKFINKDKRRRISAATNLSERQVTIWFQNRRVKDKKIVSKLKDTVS
In assay [20] the target is HOXD13 (Homo sapiens, UniProt P35453 263-343, T313A).
HOXD13 (Homo sapiens, UniProt P35453 263-343, T313A), sequence (P35453 263-343 T313A): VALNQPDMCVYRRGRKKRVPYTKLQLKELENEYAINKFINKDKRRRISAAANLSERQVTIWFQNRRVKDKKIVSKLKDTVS
The target of assay [21] is MSX2 (Homo sapiens, UniProt P35548 130-214, R199I).
MSX2 (Homo sapiens, UniProt P35548 130-214, R199I), sequence (P35548 130-214 R199I): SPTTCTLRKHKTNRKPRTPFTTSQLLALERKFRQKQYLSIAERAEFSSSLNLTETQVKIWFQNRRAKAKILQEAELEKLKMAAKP
Assay [22] addresses MSX2 (Homo sapiens, UniProt P35548 130-214).
Assay [23] has as its target MSX2 (Homo sapiens, UniProt P35548 130-214, F161Y).
Assay [24] has as its target PITX2 (Homo sapiens, UniProt Q99697 72-157).

HOXA2 (Homo sapiens, UniProt O43364 129-215, Y150S), sequence (O43364 129-215 Y150S): as the sequence (O43364 129-215 R185K) above, with Y22S, K57R counted along it
ALX3 (Homo sapiens, UniProt O95076 139-225, L168V), sequence (O95076 139-225 L168V): as the sequence (O95076 139-225 N203Q) above, with L30V, Q65N counted along it
HOXA2 (Homo sapiens, UniProt O43364 129-215, R185T), sequence (O43364 129-215 R185T): as the sequence (O43364 129-215 R185K) above, with K57T counted along it
ALX3 (Homo sapiens, UniProt O95076 139-225, N203S), sequence (O95076 139-225 N203S): as the sequence (O95076 139-225 N203Q) above, with Q65S counted along it
MSX2 (Homo sapiens, UniProt P35548 130-214, F161Y), sequence (P35548 130-214 F161Y): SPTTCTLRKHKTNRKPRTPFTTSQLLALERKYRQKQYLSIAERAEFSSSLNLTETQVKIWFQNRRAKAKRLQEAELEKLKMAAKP
MSX2 (Homo sapiens, UniProt P35548 130-214), sequence (P35548 130-214): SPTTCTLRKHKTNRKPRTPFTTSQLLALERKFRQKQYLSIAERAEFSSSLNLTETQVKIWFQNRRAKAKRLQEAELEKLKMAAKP

As to GCCTGTCC, the binding signal in assay [1] is 9.34 upbm affinity estimate (log intensity, higher = more binding, comparable within an allelic series); in assay [2] it was 9.22 upbm affinity estimate (log intensity, higher = more binding, comparable within an allelic series); in assay [3], 7.41 upbm affinity estimate (log intensity, higher = more binding, comparable within an allelic series); in [4], 7.8 upbm affinity estimate (log intensity, higher = more binding, comparable within an allelic series); in [5], 9.8 upbm affinity estimate (log intensity, higher = more binding, comparable within an allelic series); in assay [6], 9.44 upbm affinity estimate (log intensity, higher = more binding, comparable within an allelic series). Also, the binding signal in assay [7] was 10.4 upbm affinity estimate (log intensity, higher = more binding, comparable within an allelic series); in assay [8] it was 9.3 upbm affinity estimate (log intensity, higher = more binding, comparable within an allelic series); in assay [9] it was 7.73 upbm affinity estimate (log intensity, higher = more binding, comparable within an allelic series); in assay [10], 9.34 upbm affinity estimate (log intensity, higher = more binding, comparable within an allelic series); in [11], 7.77 upbm affinity estimate (log intensity, higher = more binding, comparable within an allelic series); in assay [12] it was 9.38 upbm affinity estimate (log intensity, higher = more binding, comparable within an allelic series). Further, the binding signal in [13] was 7.73 upbm affinity estimate (log intensity, higher = more binding, comparable within an allelic series); in assay [14], 9.36 upbm affinity estimate (log intensity, higher = more binding, comparable within an allelic series); in assay [15], 10.4 upbm affinity estimate (log intensity, higher = more binding, comparable within an allelic series); in assay [16], 7.78 upbm affinity estimate (log intensity, higher = more binding, comparable within an allelic series); in [17], 7.48 upbm affinity estimate (log intensity, higher = more binding, comparable within an allelic series).
Take CGGCTGAG: the binding signal is 9.44 upbm affinity estimate (log intensity, higher = more binding, comparable within an allelic series) in assay [1]; 9.36 upbm affinity estimate (log intensity, higher = more binding, comparable within an allelic series) in [2]; 7.73 upbm affinity estimate (log intensity, higher = more binding, comparable within an allelic series) in assay [4]; 9.42 upbm affinity estimate (log intensity, higher = more binding, comparable within an allelic series) in assay [6]; 9.34 upbm affinity estimate (log intensity, higher = more binding, comparable within an allelic series) in assay [8]; 7.82 upbm affinity estimate (log intensity, higher = more binding, comparable within an allelic series) in [9]. Further, the binding signal is 9.23 upbm affinity estimate (log intensity, higher = more binding, comparable within an allelic series) in [10]; 7.79 upbm affinity estimate (log intensity, higher = more binding, comparable within an allelic series) in assay [11]; 7.77 upbm affinity estimate (log intensity, higher = more binding, comparable within an allelic series) in [13]; 9.35 upbm affinity estimate (log intensity, higher = more binding, comparable within an allelic series) in assay [14]; 7.7 upbm affinity estimate (log intensity, higher = more binding, comparable within an allelic series) in assay [16].
Turning to CCAGGGGG, the binding signal in assay [1] was 9.05 upbm affinity estimate (log intensity, higher = more binding, comparable within an allelic series); in assay [2] it was 9.19 upbm affinity estimate (log intensity, higher = more binding, comparable within an allelic series); in assay [4], 7.64 upbm affinity estimate (log intensity, higher = more binding, comparable within an allelic series); in [6] it was 9.12 upbm affinity estimate (log intensity, higher = more binding, comparable within an allelic series); in [8], 9.04 upbm affinity estimate (log intensity, higher = more binding, comparable within an allelic series); in [9], 7.54 upbm affinity estimate (log intensity, higher = more binding, comparable within an allelic series). Moreover, the binding signal in [10] is 9.08 upbm affinity estimate (log intensity, higher = more binding, comparable within an allelic series); in [11], 7.58 upbm affinity estimate (log intensity, higher = more binding, comparable within an allelic series); in [13] it was 7.54 upbm affinity estimate (log intensity, higher = more binding, comparable within an allelic series); in [14] it was 9.06 upbm affinity estimate (log intensity, higher = more binding, comparable within an allelic series); in [16] it was 7.57 upbm affinity estimate (log intensity, higher = more binding, comparable within an allelic series).
Consider CAAGCCCC, for which the binding signal was 9.27 upbm affinity estimate (log intensity, higher = more binding, comparable within an allelic series) in [1]; 9.32 upbm affinity estimate (log intensity, higher = more binding, comparable within an allelic series) in assay [2]; 9.5 upbm affinity estimate (log intensity, higher = more binding, comparable within an allelic series) in assay [18]; 9.37 upbm affinity estimate (log intensity, higher = more binding, comparable within an allelic series) in assay [6]; 9.54 upbm affinity estimate (log intensity, higher = more binding, comparable within an allelic series) in assay [19]; 9.26 upbm affinity estimate (log intensity, higher = more binding, comparable within an allelic series) in [8]. In addition, the binding signal in assay [10] is 9.29 upbm affinity estimate (log intensity, higher = more binding, comparable within an allelic series); in assay [20] it was 9.61 upbm affinity estimate (log intensity, higher = more binding, comparable within an allelic series); in assay [14] it was 9.3 upbm affinity estimate (log intensity, higher = more binding, comparable within an allelic series).
With CCCCTGGC, the binding signal in assay [1] was 9.25 upbm affinity estimate (log intensity, higher = more binding, comparable within an allelic series); in assay [2] it was 9.29 upbm affinity estimate (log intensity, higher = more binding, comparable within an allelic series); in [21], 9.36 upbm affinity estimate (log intensity, higher = more binding, comparable within an allelic series); in [6] it was 9.32 upbm affinity estimate (log intensity, higher = more binding, comparable within an allelic series); in assay [8], 9.09 upbm affinity estimate (log intensity, higher = more binding, comparable within an allelic series); in assay [22], 9.68 upbm affinity estimate (log intensity, higher = more binding, comparable within an allelic series). Further, the binding signal in assay [10] was 9.12 upbm affinity estimate (log intensity, higher = more binding, comparable within an allelic series); in [23], 9.68 upbm affinity estimate (log intensity, higher = more binding, comparable within an allelic series); in assay [14] it was 9.26 upbm affinity estimate (log intensity, higher = more binding, comparable within an allelic series).
On to CGTCCCCC, for which the binding signal in assay [1] was 9.1 upbm affinity estimate (log intensity, higher = more binding, comparable within an allelic series); in [2] it was 9.14 upbm affinity estimate (log intensity, higher = more binding, comparable within an allelic series); in assay [5], 9.4 upbm affinity estimate (log intensity, higher = more binding, comparable within an allelic series); in assay [6], 9.11 upbm affinity estimate (log intensity, higher = more binding, comparable within an allelic series); in [8], 9.08 upbm affinity estimate (log intensity, higher = more binding, comparable within an allelic series); in assay [10], 9.19 upbm affinity estimate (log intensity, higher = more binding, comparable within an allelic series). Besides, the binding signal is 9.03 upbm affinity estimate (log intensity, higher = more binding, comparable within an allelic series) in assay [12] and 9.21 upbm affinity estimate (log intensity, higher = more binding, comparable within an allelic series) in assay [14].
Turning to CGGAGCCG, the binding signal in assay [1] is 9.19 upbm affinity estimate (log intensity, higher = more binding, comparable within an allelic series); in assay [2] it was 9.38 upbm affinity estimate (log intensity, higher = more binding, comparable within an allelic series); in assay [3], 7.43 upbm affinity estimate (log intensity, higher = more binding, comparable within an allelic series); in assay [6] it was 9.24 upbm affinity estimate (log intensity, higher = more binding, comparable within an allelic series); in assay [7], 10.1 upbm affinity estimate (log intensity, higher = more binding, comparable within an allelic series); in assay [8] it was 9.03 upbm affinity estimate (log intensity, higher = more binding, comparable within an allelic series). Moreover, the binding signal in assay [10] was 9.04 upbm affinity estimate (log intensity, higher = more binding, comparable within an allelic series); in assay [14], 9.09 upbm affinity estimate (log intensity, higher = more binding, comparable within an allelic series); in assay [15], 10.4 upbm affinity estimate (log intensity, higher = more binding, comparable within an allelic series); in assay [17] it was 7.23 upbm affinity estimate (log intensity, higher = more binding, comparable within an allelic series).
In the case of GCGCCACC, the binding signal in [1] is 9.38 upbm affinity estimate (log intensity, higher = more binding, comparable within an allelic series); in assay [2] it was 9.4 upbm affinity estimate (log intensity, higher = more binding, comparable within an allelic series); in [6], 9.4 upbm affinity estimate (log intensity, higher = more binding, comparable within an allelic series); in assay [24], 7.93 upbm affinity estimate (log intensity, higher = more binding, comparable within an allelic series); in assay [8] it was 9.23 upbm affinity estimate (log intensity, higher = more binding, comparable within an allelic series); in assay [10], 9.26 upbm affinity estimate (log intensity, higher = more binding, comparable within an allelic series). Besides, in [14], the binding signal was 9.32 upbm affinity estimate (log intensity, higher = more binding, comparable within an allelic series).
For the sequence CGGAGGGC, the binding signal in assay [1] was 9.09 upbm affinity estimate (log intensity, higher = more binding, comparable within an allelic series); in assay [2], 9.28 upbm affinity estimate (log intensity, higher = more binding, comparable within an allelic series); in assay [3], 7.21 upbm affinity estimate (log intensity, higher = more binding, comparable within an allelic series); in assay [6] it was 9.19 upbm affinity estimate (log intensity, higher = more binding, comparable within an allelic series); in assay [24] it was 7.96 upbm affinity estimate (log intensity, higher = more binding, comparable within an allelic series); in [7], 10.3 upbm affinity estimate (log intensity, higher = more binding, comparable within an allelic series). Further, the binding signal in assay [8] is 9.08 upbm affinity estimate (log intensity, higher = more binding, comparable within an allelic series); in assay [10], 9 upbm affinity estimate (log intensity, higher = more binding, comparable within an allelic series); in assay [14], 9.1 upbm affinity estimate (log intensity, higher = more binding, comparable within an allelic series); in assay [15], 10.3 upbm affinity estimate (log intensity, higher = more binding, comparable within an allelic series); in assay [17], 7.24 upbm affinity estimate (log intensity, higher = more binding, comparable within an allelic series).
In the case of CGACAGCG, the binding signal was 9.45 upbm affinity estimate (log intensity, higher = more binding, comparable within an allelic series) in assay [1]; 9.39 upbm affinity estimate (log intensity, higher = more binding, comparable within an allelic series) in [2]; 9.49 upbm affinity estimate (log intensity, higher = more binding, comparable within an allelic series) in assay [5]; 9.48 upbm affinity estimate (log intensity, higher = more binding, comparable within an allelic series) in assay [6]; 9.36 upbm affinity estimate (log intensity, higher = more binding, comparable within an allelic series) in assay [8]; 9.33 upbm affinity estimate (log intensity, higher = more binding, comparable within an allelic series) in assay [10]. Besides, the binding signal in [12] was 9.32 upbm affinity estimate (log intensity, higher = more binding, comparable within an allelic series); in assay [14] it was 9.44 upbm affinity estimate (log intensity, higher = more binding, comparable within an allelic series).
On to ATTTAAAA, for which the binding signal in [1] was 10.7 upbm affinity estimate (log intensity, higher = more binding, comparable within an allelic series); in assay [2], 11 upbm affinity estimate (log intensity, higher = more binding, comparable within an allelic series); in assay [6] it was 10.8 upbm affinity estimate (log intensity, higher = more binding, comparable within an allelic series); in assay [8], 10.3 upbm affinity estimate (log intensity, higher = more binding, comparable within an allelic series).

The record behind these values is publication PMC11006913.
